HTR2A ag: mouse Htr2a agonists via beta-arrestin recruitment, primary screen, cell-based, luminescence; 5-hydroxytryptamine receptor 2A (Mus musculus), P35363; CHO-K1 mHTR2A beta-arrestin complementation; percent of 30 µM serotonin response; activation, % at 7.6 µM; actives 0.66% (n = 360,000); AID 624169, 2012;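 active means activation above a run cutoff, the mean activation of all tested compounds plus 3 SD, cut at about 14% in these data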;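 further: 0% = plate median of compound wells and 100% = 30 µM serotonin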
NPR1 activator: GC-A stimulated cGMP production enhancers – HEK293 GC-A cells, cGMP TR-FRET, EC30 ANP, primary screen | 0% at EC30 ANP, 100% saturating ANP | Atrial natriuretic peptide receptor 1 (Homo sapiens), P16066 | activation, % at 10 µM | actives 0.14% (n = 370,000) | AID 1671463, 2021; in the data active means activation above about 40%
MsrA inhibitor: bovine MsrA enzyme inhibitors, primary screen, biochemical, absorbance, HTS; Methionine sulfoxide reductase A (Bos taurus); purified bovine MsrA, absorbance read-out; inhibition, % at 15.5 µM; actives 0.75% (n = 360,000); AID 651718, 2012; in the data active means inhibition above about 4.5%;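 further: 0% = vehicle wells with enzyme and 100% = reference inhibitor wells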
GC-B act: human GC-B receptor activators, primary screen, HEK293 GC-B cells, cGMP TR-FRET, EC30 CNP. Atrial natriuretic peptide receptor 2 (Homo sapiens), P20594. 0% at EC30 CNP, 100% saturating CNP. activation, % at 10 µM. actives 0.11% (n = 370,000). AID 1920062, 2024;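 active means activation at 10 µM reaching about 35% in either raw or pattern-adjusted values, limit read from the data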
Target sequence (P20594 whole entry, looked up): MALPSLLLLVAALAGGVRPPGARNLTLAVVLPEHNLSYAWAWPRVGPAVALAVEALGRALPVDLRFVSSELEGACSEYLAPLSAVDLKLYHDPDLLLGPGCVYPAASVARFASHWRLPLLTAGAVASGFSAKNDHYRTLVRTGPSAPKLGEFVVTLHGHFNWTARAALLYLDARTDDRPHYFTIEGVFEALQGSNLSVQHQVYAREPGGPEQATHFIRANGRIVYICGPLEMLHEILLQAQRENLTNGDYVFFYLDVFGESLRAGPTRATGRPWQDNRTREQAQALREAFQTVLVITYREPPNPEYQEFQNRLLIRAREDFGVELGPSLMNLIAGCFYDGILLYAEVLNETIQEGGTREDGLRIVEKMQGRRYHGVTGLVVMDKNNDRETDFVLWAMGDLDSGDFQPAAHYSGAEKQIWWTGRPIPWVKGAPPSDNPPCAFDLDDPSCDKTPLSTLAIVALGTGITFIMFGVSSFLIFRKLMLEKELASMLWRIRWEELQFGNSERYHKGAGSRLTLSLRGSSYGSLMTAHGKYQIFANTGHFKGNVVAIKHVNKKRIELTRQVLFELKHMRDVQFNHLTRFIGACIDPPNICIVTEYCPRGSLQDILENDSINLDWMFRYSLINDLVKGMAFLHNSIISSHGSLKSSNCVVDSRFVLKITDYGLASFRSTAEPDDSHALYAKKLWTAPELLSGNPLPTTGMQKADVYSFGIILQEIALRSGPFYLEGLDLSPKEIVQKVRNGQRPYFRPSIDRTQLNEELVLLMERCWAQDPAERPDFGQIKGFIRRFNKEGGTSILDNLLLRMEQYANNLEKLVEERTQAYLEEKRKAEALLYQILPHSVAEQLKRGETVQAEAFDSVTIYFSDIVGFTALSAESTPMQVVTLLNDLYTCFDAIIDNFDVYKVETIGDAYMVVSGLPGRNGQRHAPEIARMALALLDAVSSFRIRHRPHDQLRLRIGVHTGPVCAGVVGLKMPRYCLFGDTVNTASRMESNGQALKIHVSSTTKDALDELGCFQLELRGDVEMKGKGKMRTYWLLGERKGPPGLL
bovine MsrA act: bovine MsrA enzyme activators, primary screen, biochemical, absorbance, HTS; activation, % at 10.6 µM; purified bovine MsrA, absorbance read-out; Methionine sulfoxide reductase A (Bos taurus); actives 0.3% (n = 360,000); in the data active means activation above about 7.5%;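 further: 0% = vehicle and 100% = reference activator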
OPRM1 ag: OPRM1 agonists via beta-arrestin recruitment, confirmation, counter-screen for mouse HTR2A agonist project, cell-based, luminescence, single concentration | shares compounds with HTR2A ag | U2OS OPRM1 beta-arrestin PathHunter; DMSO 0%, DAMGO 9.3 µM 100% | activation, % at 9.3 µM | actives 5.3% (n = 2,300) | AID 624380, 2012;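 active means mean activation above the mean of DMSO-only wells plus 3 SD, cut at about 0.5% in these data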
HTR2A ag conf: mouse HTR2A agonists, beta-arrestin recruitment, confirmation, cell-based, luminescence, CHO-K1 PathHunter, triplicate; shares compounds with HTR2A ag; DMSO 0%, 30 µM serotonin 100%; activation, % at 7.6 µM; actives 19% (n = 2,300);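 active means mean activation across triplicates above the hit threshold derived in the original primary screen, cut at about 15% in these data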
Numbers without * were called inactive. Only some compounds are listed: those with a hit (about 1.8% of all), similar ones and a draw of the others.

For CCOC(=O)c1c(C)[nH]c(C(=O)N/N=C/c2ccc(Br)cc2)c1C the results were HTR2A ag -4, NPR1 activator -4, MsrA inhibitor 2, GC-B act -5 and bovine MsrA act -2.
`O=C(O)c1cccc2cc(-c3ccccc3)oc(=O)c12` gave HTR2A ag 5, NPR1 activator 3, MsrA inhibitor 2, GC-B act 3 and bovine MsrA act -4.
`CCN(CC)C(=O)c1ccc(-c2nnc(Nc3ccc(C(=O)NC)cc3)c3ccccc23)cc1` gave HTR2A ag 14*, NPR1 activator 4, MsrA inhibitor 4, GC-B act -3, bovine MsrA act -2, OPRM1 ag -1 and HTR2A ag conf -5.
Screening CN(Cc1ccccc1)C(=O)OCc1cn(Cc2cc(F)cc(F)c2)nn1 returned NPR1 activator 4 and GC-B act 4.
COc1ccc2oc(C(=O)OCC(=O)N3CCCC(C)C3)c(C)c2c1 (stereo not given) was read as HTR2A ag 20*, NPR1 activator 4, MsrA inhibitor 0, GC-B act 4, bovine MsrA act -10, OPRM1 ag -1 and HTR2A ag conf -3.
`CCOC(=O)C[C@@H]1OC[C@H](C)N1S(=O)(=O)c1ccc(C)cc1` gave HTR2A ag 0, NPR1 activator -2, MsrA inhibitor 3 and GC-B act 0.
CCOc1ccccc1C(=O)NCC(=O)NNC(=O)c1cccs1 was read as HTR2A ag 19*, NPR1 activator 3, MsrA inhibitor -1, GC-B act -1, bovine MsrA act -3, OPRM1 ag -1 and HTR2A ag conf -5.
COc1cc(-c2ccc3sc(-c4ccsc4)c(C#CCO)c3c2)cc(OC)c1OC was read as HTR2A ag 18*, NPR1 activator 6, MsrA inhibitor 3, GC-B act 5, bovine MsrA act -1, OPRM1 ag 0 and HTR2A ag conf 3.
`Cc1nc2ccc(NC(=O)c3cc(F)cc(F)c3)cc2c(=O)[nH]1` gave NPR1 activator 2 and GC-B act -6.
`Cc1ccc2[nH]c(-c3ccccc3)c(CN3CCCC3)c(=O)c2c1` gave HTR2A ag 20*, NPR1 activator -2, MsrA inhibitor 0, GC-B act 2, bovine MsrA act -3, OPRM1 ag 0 and HTR2A ag conf 11.
O=C(NCC1CCCCC1)c1cc(S(=O)(=O)N2CCOCC2)ccc1F was read as HTR2A ag 15*, NPR1 activator 2, MsrA inhibitor 1, GC-B act 4, bovine MsrA act -2, OPRM1 ag -1 and HTR2A ag conf -2.
Screening Cc1ccc(-n2c(SCC(=O)C(C)(C)C)nnc2-c2cccc(C)c2)cc1 returned NPR1 activator -17 and GC-B act -7.
Screening Nc1cccc2c(O)cccc12 returned HTR2A ag -3, NPR1 activator -6, MsrA inhibitor 1, GC-B act -4 and bovine MsrA act -2.
COc1ccc(/C=N/NC(=O)CN(C2=NS(=O)(=O)c3ccccc32)c2ccccc2)cc1 was read as HTR2A ag 1, NPR1 activator -3, MsrA inhibitor 2, GC-B act -13 and bovine MsrA act 0.
O=C(c1cccs1)N1CCN(Cc2ccccc2)CC1 was read as HTR2A ag 28*, NPR1 activator 2, MsrA inhibitor 1, GC-B act 1, bovine MsrA act -7, OPRM1 ag 0 and HTR2A ag conf 93*.
COc1ccc(CC2(CO)CCN(C/C=C/c3ccccc3OC)CC2)cc1 was read as HTR2A ag 7, NPR1 activator -11, MsrA inhibitor 1, GC-B act -7 and bovine MsrA act -13.
For O=C(c1cc2nc(-c3ccco3)cc(C(F)(F)F)n2n1)N1CCCc2ccccc21 the results were HTR2A ag 23*, NPR1 activator 0, MsrA inhibitor 0, GC-B act 8, bovine MsrA act -4, OPRM1 ag -1 and HTR2A ag conf -2.
`CCCC[C@@H]1CNC(=S)N1CCc1cccc(F)c1` gave HTR2A ag 15*, NPR1 activator 1, MsrA inhibitor 0, GC-B act 0, bovine MsrA act -4, OPRM1 ag 0 and HTR2A ag conf -3.
Screening CC(C)c1nc(N(C)S(C)(=O)=O)nc(-c2ccc(F)cc2)c1/C=C/[C@H](O)C[C@@H](O)CC(=O)O returned NPR1 activator 9 and GC-B act 7.
Screening NS(=O)(=O)c1ccc(NC(=O)COC(=O)C2CC(=O)N(Cc3ccccc3)C2)cc1 (stereo not given) returned HTR2A ag 16*, NPR1 activator 2, MsrA inhibitor 0, GC-B act 0, bovine MsrA act -1, OPRM1 ag 0 and HTR2A ag conf 2.
Screening O=C(c1cccc(C(F)(F)F)c1)N1CC[C@H]2[C@H](CCCN2Cc2ccccc2)C1 returned NPR1 activator 2 and GC-B act 3.
Screening Cc1cc(C)nc(N2CCC(C(=O)N(C)CCc3ccccn3)CC2)n1 returned NPR1 activator 2 and GC-B act 4.
For COC(=O)[C@]12C[C@H](CC(=O)NCc3ccc(C)o3)C(=O)N(Cc3ccco3)C1=C[C@H](C(C)C)O[C@@H]2C1CC1 the results were NPR1 activator -2 and GC-B act -6.
O=C(NS(=O)(=O)c1ccccc1[N+](=O)[O-])[C@H]1O[C@@H](n2ccc(=O)[nH]c2=O)[C@H](O)[C@@H]1O was read as NPR1 activator 3, MsrA inhibitor -1 and GC-B act -2.
`O=C(N[C@H](CO)c1ccccc1)[C@H]1O[C@@H](n2ccc(=O)[nH]c2=O)[C@H](O)[C@@H]1O` gave HTR2A ag 15*, NPR1 activator 2, MsrA inhibitor -1, GC-B act -6, bovine MsrA act -2, OPRM1 ag -1 and HTR2A ag conf 0.

Assay outcomes (PubChem BioAssay)
